By AC50 is commonly meant the midpoint of the concentration-response curve, whichever way the signal moves.

Several values for one entry are separate records, joined by “and”; a condition that tells them apart may be missing. Equal entries are not always repeated. Records with an inconclusive call do not appear. Activity calls are given as the source filed them. The calls were made as follows: active = hit-call score of the fitted dose curve at least 0.9, where 1 is the maximum; inconclusive = response in the unintended direction; inactive = score below 0.9.

Data on 15 molecules can be found in PubChem BioAssay (EPA / NIEHS).

Experiment [1] relates to 5-hydroxytryptamine receptor 2C (pig). Description: NVS_GPCR_p5HT2C: NovaScreen (NVS) G Protein-Coupled Receptor Assay for pig Serotonin, 5-Hydroxytryptamine Receptor 2C (5HT2C) (AID 2283288). The essentials:
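Radioligand displacement on membranes from pig choroid plexus, detected by filter scintillation counting after 1 h. Tested first at a single 25 uM in duplicate, then in concentration-response for actives; DMSO served as baseline.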

Experiment [2] concerns the target human Vasopressin 1A Receptor (V1A), AVPR1A (gene 552) (UniProt P37288). Description: NVS_GPCR_hV1A: NovaScreen (NVS) G Protein-Coupled Receptor Assay for human Vasopressin 1A Receptor (V1A) (AID 2283284). The essentials:
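Single-concentration duplicate screen at 25 uM, with concentration-response follow-up (top 50 uM) for actives. The assay measured displacement of a radioligand from human platelet-derived receptor after 1.5 h, detected by filtration and scintillation counting.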

The target of experiment [3] is mouse Cholecystokinin, CCK1 Receptor (CCKA), Cckar (gene 12425) (UniProt O08786). Description: NVS_GPCR_mCCKAPeripheral: NovaScreen (NVS) G Protein-Coupled Receptor Assay for mouse Cholecystokinin, CCK1 Receptor (CCKA) (AID 2283285). The essentials:
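Chemicals were first screened in duplicate at 25 uM, with those meeting threshold (e.g., 30% inhibition) retested in singleton concentration series to 50 uM maximum. Binding of radioligand to mouse pancreatic membranes was read after 2 h by filtration and scintillation counting.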

Experiment [4] has as its system rabbit Platelet Activating Factor Receptor (PAF), gene 100354046. As to the kind of experiment: NVS_GPCR_rabPAF: NovaScreen (NVS) G Protein-Coupled Receptor Assay for rabbit Platelet Activating Factor Receptor (PAF) (AID 2283287). The essentials: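 Rabbit platelet membrane preparation; radioligand displacement read by filter-based scintillation counting 1 h after dosing, loss of signal versus DMSO. Primary screen in duplicate at 25 uM, actives followed up in concentration series.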

Experiment [5] deals with rat Adrenergic, Alpha 1, Non-selective Receptor (Adra1), Adra1a (gene 29412) (UniProt P43140). As to the kind of experiment: NVS_GPCR_rAdra1_NonSelective: NovaScreen (NVS) G Protein-Coupled Receptor Assay for rat Adrenergic, Alpha 1, Non-selective Receptor (Adra1) (AID 2283289). The essentials: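 Chemicals first screened in duplicate at 25 uM, then actives tested in concentration series up to 50 uM. Binding measured as displacement of radioligand from rat forebrain membrane receptors, 1 h, filtration with scintillation readout; DMSO baseline.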
Chain of rat Adrenergic, Alpha 1, Non-selective Receptor (Adra1), Adra1a (gene 29412) (P43140 whole entry, looked up): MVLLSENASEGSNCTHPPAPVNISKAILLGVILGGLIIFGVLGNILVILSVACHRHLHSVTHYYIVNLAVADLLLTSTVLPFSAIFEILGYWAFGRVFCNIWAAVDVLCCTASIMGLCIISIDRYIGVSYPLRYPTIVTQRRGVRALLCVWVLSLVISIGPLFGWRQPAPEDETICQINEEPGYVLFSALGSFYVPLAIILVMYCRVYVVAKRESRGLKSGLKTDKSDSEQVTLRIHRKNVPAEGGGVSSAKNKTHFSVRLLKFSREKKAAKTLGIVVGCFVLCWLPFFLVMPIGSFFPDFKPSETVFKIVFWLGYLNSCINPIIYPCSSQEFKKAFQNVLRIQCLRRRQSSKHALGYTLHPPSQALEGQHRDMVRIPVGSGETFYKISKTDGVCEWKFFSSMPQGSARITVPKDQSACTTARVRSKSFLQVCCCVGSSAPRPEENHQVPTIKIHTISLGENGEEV

The target of experiment [6] is guinea pig Serotonin, 5-Hydroxytryptamine Receptor 4 (5HT4), HTR4 (gene 100135548) (UniProt O70528). Description: NVS_GPCR_g5HT4: NovaScreen (NVS) G Protein-Coupled Receptor Assay for guinea pig Serotonin, 5-Hydroxytryptamine Receptor 4 (5HT4) (AID 2283294). The essentials: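 Compounds first screened in duplicate at 25 uM, actives followed up in concentration series. Binding measured as displacement of specific radioligand from guinea pig striatal membranes, 1 h, filter-based scintillation read-out versus DMSO baseline.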
Chain of guinea pig Serotonin, 5-Hydroxytryptamine Receptor 4 (5HT4), HTR4 (gene 100135548) (O70528 whole entry, looked up): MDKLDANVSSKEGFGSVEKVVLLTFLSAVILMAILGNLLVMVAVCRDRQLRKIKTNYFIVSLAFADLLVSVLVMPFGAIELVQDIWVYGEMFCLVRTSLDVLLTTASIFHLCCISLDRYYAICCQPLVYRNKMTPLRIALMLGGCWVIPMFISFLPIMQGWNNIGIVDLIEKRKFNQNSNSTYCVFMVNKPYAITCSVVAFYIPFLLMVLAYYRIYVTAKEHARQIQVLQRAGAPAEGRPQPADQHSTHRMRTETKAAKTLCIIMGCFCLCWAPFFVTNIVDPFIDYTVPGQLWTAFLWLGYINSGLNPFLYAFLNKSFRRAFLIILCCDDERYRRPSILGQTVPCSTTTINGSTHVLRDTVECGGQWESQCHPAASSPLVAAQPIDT

For experiment [7], the target named is human Opioid Receptor Mu (Opiate Mu), OPRM1 (gene 4988) (UniProt P35372). Description: NVS_GPCR_hOpiate_mu: NovaScreen (NVS) G Protein-Coupled Receptor Assay for human Opioid Receptor Mu (Opiate Mu) (AID 2283290).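 Also: hits lower bound tracer signal versus DMSO meaning displacement of the ligand.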 The essentials: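 Here, radioligand binding to CHO-extracted receptor was measured after 2.5 h using filter-based scintillation detection. Initial single-concentration screening used 25 uM in duplicate with plate controls; confirmed actives went to concentration-response testing.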
Chain of human Opioid Receptor Mu (Opiate Mu), OPRM1 (gene 4988) (P35372 whole entry, looked up): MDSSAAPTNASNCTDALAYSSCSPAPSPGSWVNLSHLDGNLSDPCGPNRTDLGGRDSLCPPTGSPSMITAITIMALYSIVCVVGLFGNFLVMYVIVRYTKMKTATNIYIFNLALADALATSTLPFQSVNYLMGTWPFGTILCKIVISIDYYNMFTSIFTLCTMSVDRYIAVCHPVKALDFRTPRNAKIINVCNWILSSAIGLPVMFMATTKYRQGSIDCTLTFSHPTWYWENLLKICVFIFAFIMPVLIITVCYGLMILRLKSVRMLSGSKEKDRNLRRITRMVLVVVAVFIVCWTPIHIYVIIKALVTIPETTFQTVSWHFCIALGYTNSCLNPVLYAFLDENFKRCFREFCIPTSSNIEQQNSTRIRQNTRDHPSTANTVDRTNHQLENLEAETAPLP

The target of experiment [8] is mouse Cholecystokinin, CCK2 Receptor (CCKB), Cckbr (gene 12426) (UniProt P56481). As to the kind of experiment: NVS_GPCR_mCKKBCentral: NovaScreen (NVS) G Protein-Coupled Receptor Assay for mouse Cholecystokinin, CCK2 Receptor (CCKB) (AID 2283293). The essentials: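 Mouse forebrain membrane preparation incubated 2 h with chemical and radioligand; bound radioactivity counted after filtration. Single-concentration duplicate screen at 25 uM, then concentration series to 50 uM max for hits, DMSO as baseline.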
Chain of mouse Cholecystokinin, CCK2 Receptor (CCKB), Cckbr (gene 12426) (P56481 whole entry, looked up): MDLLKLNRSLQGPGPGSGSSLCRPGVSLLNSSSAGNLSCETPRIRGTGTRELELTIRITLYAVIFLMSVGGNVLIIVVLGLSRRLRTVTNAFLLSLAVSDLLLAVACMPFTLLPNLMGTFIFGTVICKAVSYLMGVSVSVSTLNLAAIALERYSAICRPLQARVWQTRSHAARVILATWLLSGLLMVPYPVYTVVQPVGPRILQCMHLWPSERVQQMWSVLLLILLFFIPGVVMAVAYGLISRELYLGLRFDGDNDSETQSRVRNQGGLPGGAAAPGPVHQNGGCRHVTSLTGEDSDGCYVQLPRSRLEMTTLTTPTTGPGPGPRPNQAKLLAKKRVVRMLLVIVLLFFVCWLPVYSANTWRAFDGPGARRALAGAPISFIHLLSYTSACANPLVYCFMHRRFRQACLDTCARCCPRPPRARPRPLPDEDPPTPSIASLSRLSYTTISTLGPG

Experiment [9] has as its target rat Serotonin, 5-Hydroxytryptamine Receptor 1 (5HT1), Non-Selective Binding, Htr1a (gene 24473) (UniProt P19327). Description: NVS_GPCR_r5HT1_NonSelective: NovaScreen (NVS) G Protein-Coupled Receptor Assay for rat Serotonin, 5-Hydroxytryptamine Receptor 1 (5HT1), Non-Selective Binding (AID 2283286). The essentials: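 Binding of a radioligand to rat cortex membranes is read by filtration and scintillation counting after 1 h. Compounds were screened at 25 uM in duplicate. Actives were then titrated to a top of 50 uM. DMSO is the baseline.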

Experiment [10] has as its target rat Serotonin, 5-Hydroxytryptamine Receptor (5HT), Non-Selective Binding, Htr1a (gene 24473) (UniProt P19327). As to the kind of experiment: NVS_GPCR_r5HT_NonSelective: NovaScreen (NVS) G Protein-Coupled Receptor Assay for rat Serotonin, 5-Hydroxytryptamine Receptor (5HT), Non-Selective Binding (AID 2283295). The essentials:
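Rat cortex membrane preparation incubated 1 h with radioligand and test chemical; bound radioactivity counted after filtration. Screening began in duplicate at 25 uM with concentration-series follow-up; fitting relative to DMSO.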

Chain of human Vasopressin 1A Receptor (V1A), AVPR1A (gene 552) (P37288 whole entry, looked up): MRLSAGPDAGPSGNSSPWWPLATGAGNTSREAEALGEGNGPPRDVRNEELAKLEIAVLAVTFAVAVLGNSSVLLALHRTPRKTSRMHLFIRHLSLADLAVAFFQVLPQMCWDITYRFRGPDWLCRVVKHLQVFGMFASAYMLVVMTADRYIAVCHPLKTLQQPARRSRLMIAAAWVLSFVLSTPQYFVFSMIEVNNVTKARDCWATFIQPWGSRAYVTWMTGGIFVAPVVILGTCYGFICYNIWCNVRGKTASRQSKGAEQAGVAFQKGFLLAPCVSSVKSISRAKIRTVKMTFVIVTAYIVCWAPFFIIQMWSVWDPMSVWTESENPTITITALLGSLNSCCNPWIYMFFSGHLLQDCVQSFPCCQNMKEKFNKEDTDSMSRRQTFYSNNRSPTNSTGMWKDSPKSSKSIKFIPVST
Chain of rat Serotonin, 5-Hydroxytryptamine Receptor 1 (5HT1), Non-Selective Binding, Htr1a (gene 24473) (P19327 whole entry, looked up): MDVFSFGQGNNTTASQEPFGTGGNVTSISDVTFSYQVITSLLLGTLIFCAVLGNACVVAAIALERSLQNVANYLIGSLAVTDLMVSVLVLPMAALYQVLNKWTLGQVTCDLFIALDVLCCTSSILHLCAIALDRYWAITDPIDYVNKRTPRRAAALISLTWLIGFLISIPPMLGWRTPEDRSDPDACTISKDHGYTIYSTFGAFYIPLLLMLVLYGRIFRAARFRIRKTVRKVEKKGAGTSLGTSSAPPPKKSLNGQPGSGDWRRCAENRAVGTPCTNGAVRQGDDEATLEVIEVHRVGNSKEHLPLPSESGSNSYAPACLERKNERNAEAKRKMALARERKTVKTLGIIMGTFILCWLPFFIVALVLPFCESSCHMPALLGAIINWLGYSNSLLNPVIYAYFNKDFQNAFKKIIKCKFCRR
Chain of rat Serotonin, 5-Hydroxytryptamine Receptor (5HT), Non-Selective Binding, Htr1a (gene 24473) (P19327 whole entry, looked up): as above
Chain of mouse Cholecystokinin, CCK1 Receptor (CCKA), Cckar (gene 12425) (O08786 whole entry, looked up): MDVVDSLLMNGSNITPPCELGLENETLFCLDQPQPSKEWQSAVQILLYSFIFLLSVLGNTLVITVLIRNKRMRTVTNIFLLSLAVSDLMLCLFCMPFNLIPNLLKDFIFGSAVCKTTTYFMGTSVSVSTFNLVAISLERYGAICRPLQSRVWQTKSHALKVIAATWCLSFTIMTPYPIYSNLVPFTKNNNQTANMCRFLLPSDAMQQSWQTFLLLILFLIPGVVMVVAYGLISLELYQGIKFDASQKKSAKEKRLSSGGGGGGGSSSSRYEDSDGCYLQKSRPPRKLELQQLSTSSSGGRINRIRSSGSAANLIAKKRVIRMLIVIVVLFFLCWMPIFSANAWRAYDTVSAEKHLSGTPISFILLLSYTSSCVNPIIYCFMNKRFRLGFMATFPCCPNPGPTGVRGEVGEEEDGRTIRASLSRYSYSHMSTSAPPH

As for `CCC(C)c1ccccc1O` (stereo not given), the AC50 in experiment [1] is 11.5 µM (active).
Consider `CCCCc1oc2ccccc2c1C(=O)c1cc(I)c(OCCN(CC)CC)c(I)c1`, for which, in experiment [2], the result was inactive. The AC50 in experiment [3] is 21.6 µM (active); in experiment [4], 22.5 µM (active); in experiment [5], 24.5 µM (active); in experiment [6], 15.7 µM (active).
Regarding `CN(Cc1cnc2nc(N)nc(N)c2n1)c1ccc(C(=O)N[C@@H](CCC(=O)O)C(=O)O)cc1`, the molecule was classed as inactive in [1], in [7] and in experiment [8].
As to `CC(C)(C)c1ccc(O)c(O)c1`, the half-maximal activity concentration (AC50) in [7] is 17.4 µM (active).
Take `CN(C)CCOC(c1ccccc1)c1ccccc1`: the half-maximal activity concentration (AC50) was 6.56 µM (active) in experiment [9] and 7.06 µM (active) in [10]. The molecule was called inactive in experiment [7] and in [6].
For the molecule `CCCCC(CC)C(=O)O` (stereo not given), in experiment [2], the call was inactive.
As to `CN(C)c1ccc(C(=C2C=CC(=[N+](C)C)C=C2)c2ccccc2)cc1`, the AC50 in [7] was 6.79 µM (active) and 6.47 µM (active).
Regarding `C=CC(=C)CC/C=C(\C)CCC=C(C)C`, the result in [7] was inactive.
In the case of `NC(=NCCCCCCN=C(N)/N=C(\N)Nc1ccc(Cl)cc1)/N=C(\N)Nc1ccc(Cl)cc1`, the half-maximal activity concentration (AC50) in experiment [7] was 3.32 µM (active) and 3.04 µM (active).
With `CCCCCCCCCCCCOS(=O)(=O)O`, the molecule was classed as inactive in experiment [1]. In addition, the concentration at half-maximal activity (AC50) in experiment [7] was 25 µM (active).
For `O=C1OC2(c3ccccc31)c1cc(I)c(O)c(I)c1Oc1c2cc(I)c(O)c1I`, in experiment [7], the AC50 was 0.0269 µM (active).
For the molecule `CS(=O)(=O)c1ccc([C@@H](CC2CCCC2)C(=O)Nc2cnccn2)cc1Cl`, the call in experiment [2] was inactive.
`N=C(N)c1ccc(OCCCCCOc2ccc(C(=N)N)cc2)cc1`: the concentration at half-maximal activity (AC50) in [9] is 3.44 µM (active); in [1], 10.2 µM (active); in experiment [6], 2.4 µM (active); in [10], 14 µM (active).
On to `O=C(CCCN1CCC(O)(c2ccc(Cl)cc2)CC1)c1ccc(F)cc1`, for which the half-maximal activity concentration (AC50) is 37.3 µM (active) in experiment [3] and 1.75 µM (active) in [6]. In experiment [9], the call was inactive.
As to `CCCCCCCCCCCCCCCCCC[N+](C)(C)Cc1ccccc1`, the AC50 in [7] is 2.17 µM (active).
